According to ChEMBL document CHEMBL3988442, “University of Dundee, Small-Polar-MMV Screening Library” (2021):
Screen size: about 69,000 compounds; about 420 (0.61%) showed an effect of 50% or more. Shown is part of a subset that was picked to be rich in strong results.

The molecules below were run against T1, Histidine--tRNA ligase (Leishmania infantum) (UniProt A4I591) (assay: Leishmania infantum Histidine tRNA synthetase (LdHisRS)). Settings: 30 µM.
T1 sequence (whole entry): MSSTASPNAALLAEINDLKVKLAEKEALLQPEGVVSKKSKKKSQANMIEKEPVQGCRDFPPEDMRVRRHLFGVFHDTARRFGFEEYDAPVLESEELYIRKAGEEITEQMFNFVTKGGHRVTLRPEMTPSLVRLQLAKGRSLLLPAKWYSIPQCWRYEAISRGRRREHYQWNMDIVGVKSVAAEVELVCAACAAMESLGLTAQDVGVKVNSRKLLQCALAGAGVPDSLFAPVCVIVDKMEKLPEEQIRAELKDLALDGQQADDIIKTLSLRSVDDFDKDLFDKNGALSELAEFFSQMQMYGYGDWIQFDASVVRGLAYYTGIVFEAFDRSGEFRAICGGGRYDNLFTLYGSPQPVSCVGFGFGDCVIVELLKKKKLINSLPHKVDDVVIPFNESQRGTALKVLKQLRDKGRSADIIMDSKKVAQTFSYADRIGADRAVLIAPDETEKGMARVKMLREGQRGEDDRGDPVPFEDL
Type: functional
Design: scale not given: in the data most compounds retested in dose-response had high values

| SMILES | Percent Effect [%] |
| --- | --- |
| Cc1ccc(NC(=O)Nc2c(O)oc3ccccc3c2=O)cc1 | 6.17 |
| C[C@H](NS(C)(=O)=O)C(=O)NCc1cc(-c2ccco2)n(CC(F)(F)F)n1 | -80 |
| Nc1ccc(C(=O)N2C[C@@H]3CC[C@H](C2)N(Cc2ccccc2)C3)cn1 | 9.57 |
| CN(C)C[C@H]1OC[C@@H]2CN(C(=O)NCc3cccc(F)c3)CC[C@@H]21 | 0 |
| CC(NC(=O)N1CCC(c2ccccc2)CC1)c1nncn1C (stereo not given) | 13.8 |
| CCN(Cc1ccc2cccc(O)c2n1)CC1CCCO1 (stereo not given) | 74 |
| c1ccc(-c2cc(CN3C[C@@H]4CC[C@H](C3)N(CC3CCC3)C4)on2)cc1 | 51.7 |
| Cc1cc(C)cc(OCCC(=O)NC2CC(=O)N(C)C2)c1 (stereo not given) | 74.7 |
| COCCOC(=O)N1CCN2C[C@@H](CO)[C@H](c3ccccc3)[C@H]2C1 | 2.04 |
| CN1CCN(Cc2cccc(NCc3cc[nH]n3)c2)CC1 | 12.3 |
| c1cc2nccc(CC3CCCN(Cc4ncc[nH]4)CC3)c2cn1 (stereo not given) | 50 |
| O=C(c1ccnnc1)N1CCO[C@H]2[C@@H](OCc3cccnc3)CC[C@@H]21 | 25.7 |
| O=C1CCC(C(=O)Nc2cnn(-c3ccccc3Cl)c2)N1 (stereo not given) | 19.5 |
| Cc1ncc(CN(C)C2CCCN(c3cccnn3)C2)s1 (stereo not given) | 6.74 |
| COC[C@@]12CC[C@@H](N3CCOCC3)C[C@H]1CCN(c1cc(C)ccn1)C2 | 19.4 |
| O=C1OCCN1CC(=O)N1C[C@H]2CC[C@@H]1CN(Cc1cscn1)C2 | -18.2 |
| CC(C)(C)C(=O)N1CC[C@H]2NC(=O)N(c3ccc(F)cc3)C(=O)[C@H]21 | 19.4 |
| Cc1nccn1CCCn1cncc1-c1ccc2c(c1)CCC(C)N2C (stereo not given) | 83.2 |
| COC(=O)c1ccc(CNC(=O)Nc2ccc(=O)n(C)c2)cc1 | 120 |
| CC(C)CN1C[C@H]2CCN(C(=O)C3CCCO3)CC[C@H]2S1(=O)=O (stereo not given in full) | 13.8 |
| O=C(NC[C@]12COC[C@H]1CN(Cc1nccs1)C2)c1ccsc1 | 0 |
| Cn1cc(C(=O)N2CCN(c3ccccc3)CC2)ccc1=O | 11 |
| CCOCCN1CCc2cncnc2C1 | 32.3 |
| Cn1cc(Br)cc(NC(=O)Cc2cccs2)c1=O | 34 |
| Cc1nnsc1C(=O)N1CC[C@H](c2ccccc2)[C@@H]2[C@H]1CCCCN2C | 7.29 |
| Nc1nc2c(s1)C(c1c(F)cccc1Cl)CC(=O)N2 (stereo not given) | 90 |
| Cc1c(CS(C)(=O)=O)cccc1NC(=O)CC1CCCC1 | 11.7 |
| COCCN1CC[C@H]2CN(Cc3ccc(C)s3)C[C@@H]2C1=O | 7.69 |

| SMILES | Percent Effect [%] |
| --- | --- |
| CCCC(=O)Nc1ccc2c(c1)C1(CCOCC1)CN2CCOC | 35.1 |
| O=C(N[C@@H]1CN(c2ncccn2)C[C@@H]2CCCO[C@@H]21)c1cccnc1 | 2.86 |
| CN1CCO[C@@H]2CN(C(=O)Cc3cccs3)CC[C@@H]2C1 | 2.73 |
| COc1cc(F)c(NCc2nc3ccccc3n2C)cc1OC | 78.3 |
| Cc1nccc([C@H]2C[C@@H]3CCN(S(=O)(=O)C4CC4)C[C@H]3O2)n1 | 11.1 |
| CCNC(=O)N1CC[C@H]2CC(=O)N(CC(N)=O)CC[C@H]2C1 | 11.1 |
| Cc1cccc(CN2C[C@@H]3CN(C(=O)c4ccnnc4)C[C@@H]3C2=O)c1 | 28.6 |
| O=C(c1cc(-c2ccco2)cs1)N1CCOCC1 | 25 |
| COCCN1C[C@@H]2CN(Cc3ccc(C)s3)CCC[C@]2(C(=O)O)C1 | -8.18 |
| CC(=O)N1CC[C@H]2CC(=O)N(C3CC3)CC[C@H]2C1 | 22.2 |
| Cn1cccc1C(=O)N1CCO[C@@H]2CN(Cc3ccco3)C[C@@H]2C1 | 11.8 |
| Cc1nc(CO[C@H]2CN(C(=O)c3cccn3C)[C@@H]3COC[C@H]23)cs1 | -6 |
| O=C(NCC1CC1)[C@@H]1CCO[C@@H]2CCN(Cc3ccsc3)C[C@H]21 | 20 |
| CN(Cc1cncnc1)[C@@H]1CN(C(=O)c2ccco2)[C@@H]2CCCO[C@H]12 | 17.3 |
| c1cnc(N2C[C@H]3CCN(CCN4CCCC4)C[C@H]3C2)cn1 | 25.7 |
| COc1cc(CNCCc2cnn(C)c2)cc2c1OCCO2 | 24.8 |
| CC(C)n1nc2c(cc1=O)CN(c1ncnc3ccsc13)CC2 | 11.7 |
| Cc1cc(N2CCOCC2)ccc1NC(C)c1nc(C(C)C)no1 (stereo not given) | 39.1 |
| Cc1ncc2c(n1)CN(Cc1nnc(Cc3ccccc3)o1)CC2 | 55.4 |
| COc1nccnc1-c1cc(NC2CCNCC2)nc2[nH]ccc12 | 55.3 |
| COC(=O)N1C[C@H]2CC[C@@H]1CN(Cc1cscn1)C2 | 22.9 |
| COc1cc(F)c(CN2CCN(CC(C)C)C(=O)C2C)cc1OC (stereo not given) | 10.8 |
| Cn1nc2c(cc1=O)CN(Cc1nc(-c3cccnc3)no1)CC2 | 10.3 |
| CN(C)C(=O)CO[C@H]1CN(Cc2ccccc2)[C@@H]2CCCO[C@H]12 | 20.6 |
| CCCn1nc2c(cc1=O)CN(Cc1cc(C)no1)CC2 | 69.7 |
| c1ccc(-n2cc(CNCC3CCCN3c3cccnn3)cn2)cc1 (stereo not given) | 21.9 |
| O=C1NCCO[C@H]2CN(C(=O)Cc3ccco3)CC[C@@H]12 | 18 |
